Data: PubChem BioAssay AID624481 (The Scripps Research Institute Molecular Screening Center, 2012)
The source made the active and inactive calls. Cut-off read from the data, not from the text of the source: active = inhibition above about 50%; inactive = the rest.

Target: Prolyl endopeptidase-like (Mus musculus) (UniProt Q8C167)
Test: purified PREPL inhibitors, PREPL inhibitor project, biochemical, gel-based competitive ABPP, fluorescence, HTS hits (AID 624481)
Settings: at 20 µM, active compounds read high

Chain of Prolyl endopeptidase-like (Mus musculus) (Q8C167 whole entry, looked up): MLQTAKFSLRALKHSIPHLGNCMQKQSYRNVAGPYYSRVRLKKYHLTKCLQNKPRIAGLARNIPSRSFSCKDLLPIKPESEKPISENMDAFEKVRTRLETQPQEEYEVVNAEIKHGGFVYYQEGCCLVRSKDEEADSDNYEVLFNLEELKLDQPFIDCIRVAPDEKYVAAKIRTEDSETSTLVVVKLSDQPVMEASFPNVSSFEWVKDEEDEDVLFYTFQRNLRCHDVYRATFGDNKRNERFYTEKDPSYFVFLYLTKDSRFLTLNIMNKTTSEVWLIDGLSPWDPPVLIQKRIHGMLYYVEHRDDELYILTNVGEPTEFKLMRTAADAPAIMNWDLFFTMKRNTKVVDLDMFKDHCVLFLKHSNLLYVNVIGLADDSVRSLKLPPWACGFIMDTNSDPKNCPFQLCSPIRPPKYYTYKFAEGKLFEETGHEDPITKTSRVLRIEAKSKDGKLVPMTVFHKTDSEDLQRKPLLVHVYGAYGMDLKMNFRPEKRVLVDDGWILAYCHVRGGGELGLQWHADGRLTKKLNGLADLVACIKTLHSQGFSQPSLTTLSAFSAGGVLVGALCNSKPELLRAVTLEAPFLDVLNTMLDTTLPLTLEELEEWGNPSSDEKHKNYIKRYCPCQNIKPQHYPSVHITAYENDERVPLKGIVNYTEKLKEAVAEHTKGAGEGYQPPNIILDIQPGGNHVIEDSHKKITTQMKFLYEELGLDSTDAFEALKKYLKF

Cc1ccc(CN2CCSc3ccc(C(=O)N4CCC5(CC4)OCCO5)cc32)cc1 was tested, and the inhibition was -8% (inactive).

For COc1ccc2[nH]c(C)c(CCNCc3cc(OC)c4c(c3)OCO4)c2c1, the inhibition was -15% (inactive).

In the case of O=C(c1ccc2c(c1)N(Cc1ccc(F)cc1)CCS2)N1CCC2(CC1)OCCO2, the inhibition is reported as -13% (inactive).

With Clc1ccc(C[n+]2c(-c3ccccc3)cc(-c3ccccc3)cc2-c2ccccc2)cc1 the inhibition was -51% (inactive).

In the case of C1=C(c2c[nH]c3ccccc23)CCNC1, the inhibition is reported as -17% (inactive).

With COc1ccc2[nH]c(C)c(CCNCc3cn(C)c4ccccc34)c2c1 the inhibition was 16% (inactive).

In the case of Brc1ccc(-[n+]2c(-c3ccccc3)cc(-c3ccccc3)cc2-c2ccccc2)cc1, the inhibition is reported as -32% (inactive).

With CCOc1cccc(=NC2CCCCC2)c2c(C)[nH]c(C)c12 the inhibition was 13% (inactive).

For C=CCn1c(O)c(C(CC)=NCCc2c[nH]c3ccccc23)c(=O)[nH]c1=O, the inhibition was 43% (inactive).

Cc1ccc(C[n+]2c(-c3ccc(C)cc3)cc(-c3ccc(C)cc3)cc2-c2ccc(C)cc2)cc1 was tested, and the inhibition was 1% (inactive).

For CC(C)Cc1[nH]c(=O)c(C#N)c2c1CCC2, the inhibition was 57% (active).

In the case of C=CCn1c(O)c(C(CC)=NCc2ccc3c(c2)OCO3)c(=O)[nH]c1=O, the inhibition is reported as 32% (inactive).

For NC(N)=NN=Cc1ccc(N(c2ccccc2)c2ccccc2)cc1, the inhibition was -64% (inactive).

With O=C(c1ccc2c(c1)N(Cc1ccccc1)CCS2)N1CCC2(CC1)OCCO2 the inhibition was -19% (inactive).
